Measured values as given in PubChem BioAssay AID841 (Emory University Molecular Libraries Screening Center, 2007).
In all, about 140,000 compounds went through this assay and about 2,100 (1.5%) were called active. Cut-off read from the data, not from the text of the source: active = protection mostly above about 24% (no sharp cut-off); inactive = mostly below about 26%. Many of the other results were omitted from the sample, so actives are more common in it than they were.

Experiment: blockers of measles virus-induced cell death – single point, MLSMR library, absorbance, measles RdRp inhibitor project, primary screen (AID 841)
Conditions: Measles virus-infected cells, CPE protection, at 4 µM, stronger effect = higher value

Structure (SMILES)	protection (pct of control)
O=C(OCC(O)C(O)COC(=O)c1ccccc1)c1ccccc1 (centres undefined)	37.5% (active)
NC(=O)Cc1ccc2sc(-c3ccccc3)nc2c1	30.1% (inactive)
COc1cc(OC)cc(C(=O)Nc2ncc3c(n2)CC(C)(C)CC3=O)c1	9.7% (inactive)
CCc1ccc(-c2cc(C(=O)NN3CCN(C)CC3)c3ccccc3n2)cc1	5.27% (inactive)
CN(Cc1ccccc1)C(=O)COC(=O)c1ccccc1Nc1ccccc1	18.6% (inactive)
O=C(Nc1ccn(Cc2ccccc2)n1)c1n[nH]c([N+](=O)[O-])c1Cl	4.93% (inactive)
CCC(=O)N1c2ccc(S(=O)(=O)CCC(=O)N3CCN(c4ccccc4)CC3)cc2CC1C (centres undefined)	8.07% (inactive)
Cc1cc(=O)oc2ccc(OCC(=O)O)cc12	16.4% (inactive)
Cc1ccc(Cl)cc1-c1ccc(/C=N/n2cnnc2)o1	70.5% (active)
O=C(NCC1CCCO1)c1ccc2ccccc2n1 (centres undefined)	9.11% (inactive)
O=C(Nc1ccccc1Cl)c1ccccc1S(=O)(=O)c1ccccc1[N+](=O)[O-]	2.96% (inactive)
Cc1ccc(-c2csc(SCC(=O)Nc3cc(C)on3)n2)cc1	7.27% (inactive)
CCOCCCNC(=O)C(NC(=O)CNC(=O)c1ccccc1)c1ccc(C)cc1 (centres undefined)	7.37% (inactive)
O=C(COc1ccccc1)NCc1ccc2c(c1)OCO2	17.1% (inactive)
CCC(C)NCCOCCOc1ccc(Br)cc1C (centres undefined)	5.1% (inactive)
COc1cc2c(cc1OC)C(=O)NCC(C)(C)O2	6.34% (inactive)
COc1ccc(-c2csc(NC(=O)CCCc3cccs3)n2)cc1	37.9% (inactive)
Cc1cc(C)nc(SC2CCCCC2NS(=O)(=O)c2ccc(Cl)cc2)n1 (centres undefined)	24.5% (inactive)
CCOC(=O)NCc1ccc2c(c1)OCO2	22% (inactive)
CC(=C1C(=O)c2ccccc2C1=O)N1CCN(c2ccccn2)CC1	4% (inactive)
CCn1nc(C(=O)OCC(=O)N2c3ccccc3CC2C)c2ccccc2c1=O (centres undefined)	10.5% (inactive)
O=C(CSc1nc2c(cnn2-c2ccc(F)cc2)c(=O)[nH]1)N1CCCCCC1	6.65% (inactive)
CN(CCCC(=O)Nc1nccs1)S(=O)(=O)c1ccc(Cl)cc1	15.3% (inactive)
COc1ccc(S(=O)(=O)N2CCCC2)c(C)c1C	7.99% (inactive)
CC1(C)C(C=C(Cl)Cl)C1C(=O)N(Cc1ccc(Cl)cc1)C1CCS(=O)(=O)C1 (centres undefined)	9.24% (inactive)

Structure (SMILES)	protection (pct of control)
COc1ccc(S(=O)(=O)Nc2ccc(F)cc2)c(C)c1C	62% (active)
CCOC(=O)c1sc(NC(=O)COc2ncnc3ccccc23)c(C(=O)OCC)c1C	23.3% (inactive)
S=c1[nH]nc(-c2ccccc2)n1/N=C/c1c[nH]c2ccccc12	2.43% (inactive)
CN(CC(=O)Nc1ccc(N2CCOCC2)cc1)CC(=O)Nc1ccccc1[N+](=O)[O-]	21% (inactive)
COc1ccc(C)cc1NC(=O)CCC(=O)Nc1nnc(C(F)(F)F)s1	11.8% (inactive)
CCCCCC(=O)NC(=S)NNC(=O)c1ccc([N+](=O)[O-])cc1	3.27% (inactive)
CC(C)(C)c1ccc(NC(=O)COC(=O)CCc2nc3ccccc3c(=O)[nH]2)cc1	4.79% (inactive)
CCC(C)(C)C1CCC(=NNC(=O)c2ccc(Br)o2)CC1 (centres undefined)	39% (active)
CCOC(=O)N1CCN(C(=O)Cc2ccc(-n3c(=S)[nH]c4ccccc4c3=O)cc2)CC1	49% (active)
COc1ccc(-c2csc3ncnc(Oc4ccc5c(C)cc(=O)oc5c4)c23)cc1	6.48% (inactive)
CC(C)(C)C1CCC(=NNC(=O)c2ccc(Br)o2)CC1 (centres undefined)	3.96% (inactive)
CCOc1ccc(Nc2nc(Cc3nnc(SCC(=O)c4ccc(C)cc4)o3)cs2)cc1	31.3% (active)
CCc1ccc2nc3sc(C(=O)Nc4nnc(CC)s4)c(N)c3cc2c1	1.37% (inactive)
CCN(CC)S(=O)(=O)c1cc([N+](=O)[O-])ccc1N=Nc1c(O)n(C)c2ccccc12	4.65% (inactive)
O=[N+]([O-])c1ccc(NCCCO)c(C(F)(F)F)c1	10.7% (inactive)
COc1cc(C)c(C(C)C)cc1S(=O)(=O)n1ccnc1	24.3% (inactive)
CCOCC(=O)Nc1sc2c(c1C(=O)OCC)CCCC2	7.18% (inactive)
OC(COc1ccccc1)Cn1cc(Br)cn1 (centres undefined)	17.3% (inactive)
Cc1nnc(SCC(=O)N/N=C/c2cn(-c3ccccc3)nc2-c2ccc(F)cc2)n1-c1ccccc1	50.4% (active)
O=C(Cc1ccc(-n2c(=O)[nH]c3ccccc3c2=O)cc1)N1CCN(c2cccc(Cl)c2)CC1	2.23% (inactive)
Cc1ccc(-n2c(SCC(=O)Nc3ncc(Cl)cc3Cl)nc3ccccc32)cc1	45.3% (active)
CCOc1cc(C(=O)Nc2ncccn2)cc(OCC)c1OCC	2.67% (inactive)
CCCN(CCC)c1c([N+](=O)[O-])c(=O)oc2ccccc12	2.94% (inactive)
O=C1CC(c2cccc(F)c2)C2=C(CCCC2=O)N1 (centres undefined)	11.2% (inactive)
CCc1cc(-c2n[nH]c(=S)n2CC(C)C)cs1	1.82% (inactive)

Structure (SMILES)	protection (pct of control)
CN(C)c1ccc(/C=N/NC(=O)c2ccc(Cn3cc(Br)cn3)o2)cc1	28.3% (active)
CN1CCN(S(=O)(=O)c2ccc(NC(=O)C3CCCO3)cc2)CC1 (centres undefined)	28.4% (active)
CC(Oc1ccccc1F)C(=O)NN (centres undefined)	17.6% (inactive)
CC(C)(C)C(=O)c1cnc(Nc2ccccc2)s1	2.07% (inactive)
Cc1noc(C)c1COC(=O)Cn1c(C)nc2ccccc21	7.94% (inactive)
Cc1ccc(/C=N\n2c(-c3ccccc3)n[nH]c2=S)s1	8.39% (inactive)
CCC(=O)Nc1cccc(NC(=O)c2cccnc2)c1	5.87% (inactive)
COc1ccc([N+](=O)[O-])cc1NC(=O)CCc1ccccc1	101% (active)
Cc1nnc(NC(=O)/C=C/c2ccco2)s1	22.5% (inactive)
N#Cc1c(-c2ccc(F)cc2)cc(C2CC2)nc1SCC(=O)c1cccs1	17.3% (inactive)
COc1ccc(Cl)cc1NC(=O)[C@@H]1CCCN1C(=O)c1cccs1	6.26% (inactive)
COc1cc(Cl)c(C)cc1NC(=O)CSc1nnc(-c2cccnc2)n1Cc1ccco1	6.16% (inactive)
Cc1ccc(NC(=O)c2sc3nc(N)c(C#N)cc3c2N)cc1	74.1% (active)
CCCCc1cc2c(s1)CCCC/C2=N/O	5.03% (inactive)
CNC(=S)N1CCN(c2ccccn2)CC1	3.85% (inactive)
N#CC1(NC(=O)COc2ccc3oc4ccccc4c3c2)CCCCC1	21.4% (inactive)
CCC(=O)Nc1c(S(=O)(=O)c2ccccc2)c2nc3ccccc3nc2n1Cc1ccccc1	8.35% (inactive)
CCCCN1C(=O)CCC(C(=O)O)C1c1ccc(OC)cc1 (centres undefined)	18.6% (inactive)
COc1cc(/C=N\NC(=O)c2nonc2N)c(OC)cc1Br	4.84% (inactive)
COC(=O)c1c(NC(=O)CN2CCN(S(=O)(=O)c3ccccc3[N+](=O)[O-])CC2)sc2c1CCC(C)C2 (centres undefined)	1.76% (inactive)
O=C(CN1CCOCC1)N1CCCc2c1c(=O)oc1ccc(OCc3ccccc3)cc21	20.5% (active)
Cn1ncc2c(NNC(=O)Cc3cccc4ccccc34)ncnc21	26.4% (active)
COc1cc(C2CC(=O)c3cnc(NC(C)=O)nc3C2)cc(OC)c1OC (centres undefined)	62.5% (active)
CCOc1cc(C(=O)Nc2c(C)ccc3nsnc23)cc(OCC)c1OCC	37.8% (active)
COc1ccc(C(=O)ON=C2c3ccccc3-c3ccccc32)cc1OC	9.81% (inactive)

Structure (SMILES)	protection (pct of control)
CC(=O)Nc1ccc(C(=O)CSc2nnc(Cc3ccccc3)o2)cc1	5.61% (inactive)
COc1ccc(-n2c(C)nc3c(cnn3-c3ccccc3)c2=O)cc1	1.2% (inactive)
CC1(C)C=C2[C@H]3CC[C@@H]4[C@@]5(C)CCC(=O)C(C)(C)[C@@H]5CC[C@@]4(C)[C@]3(C)CC[C@@]2(C(=O)O)CC1	44.7% (active)
COc1ccccc1-c1nnc(NC(=O)c2ccc3ncsc3c2)o1	19.4% (inactive)
COc1ccc(/C=C/C(=O)OCC(=O)Nc2cccc(Oc3ccccc3)c2)c(OC)c1	22.7% (inactive)
O=C(N/N=C/c1ccc2c(c1)OCO2)c1ccc(Cn2cc([N+](=O)[O-])cn2)o1	18.3% (inactive)
CS(=O)(=O)c1ccc2nc(NC(=O)CN3CCCCCC3)sc2c1	4.57% (inactive)
Cc1ccc(-c2nn(-c3ccccc3)cc2/C=N/NC(=O)c2ccc3c(c2)OCO3)cc1	11.1% (inactive)
O=C(N/N=C/c1cc([N+](=O)[O-])ccc1O)/C(=C\c1cccs1)NC(=O)c1ccccc1	3.64% (inactive)
COc1ccccc1NC(=O)CSc1nc2sc(C)c(C)c2c(=O)n1Cc1ccco1	48.9% (active)
CCOC(=O)c1sc(NC(=O)CSc2ncccn2)c(C#N)c1C	12.3% (inactive)
CCOC(=O)c1c(NC(=O)c2ccc(Br)o2)sc2c1CCCC2	27.8% (active)
COCc1c(C(=O)N/N=C/C2CC=CCC2)nnn1-c1nonc1N (centres undefined)	5.58% (inactive)
CCN=C1S/C(=C\c2cc(Br)ccc2OCC(=O)OCC)C(=O)N1CC	4.59% (inactive)
CCOCCCNC(=O)C(NC(=O)c1ccc(=O)[nH]c1)c1ccc(C)cc1 (centres undefined)	6.13% (inactive)
COc1ccc(Oc2c(Cl)cnn(-c3ccccc3)c2=O)cc1	42.2% (active)
CONc1nc2nonc2nc1NOC	8.78% (inactive)
Cc1cc(-c2ccc(/C=N/n3cnnc3)o2)c([N+](=O)[O-])cc1C	28.4% (inactive)
O=C(Nc1ccccc1)N1CCN(Cc2ccccc2)CC1	65.6% (active)
Cc1ccc(C)c(NC(=O)CSc2nnc(Cc3cccn3C)n2-c2ccc(F)cc2)c1	21.3% (inactive)
CCCOC(=O)c1ccc(N2C(=O)c3ccccc3C2=O)cc1	1.17% (inactive)
CCc1c(C)sc(NC(=O)/C=C/c2ccc3c(c2)OCO3)c1C(=O)OC	3.56% (inactive)
O=C(/C=C/c1cnc2ccccc2n1)NC1CCCCCC1	9.7% (inactive)
O=C(NC(=S)Nc1cc(C(F)(F)F)ccc1N1CCOCC1)c1ccc(-c2cccc(Cl)c2)o1	1.76% (inactive)
